Here are results for six compounds from the supplement of paper PMC7411054.

What all share (settings): treatment time: 24 h
Experiment [1] deals with WPMY1-TUBA1B-RELA. Nature of the experiment: lowest phenotypically active concentration; higher = less potent. In a few lines: (§1)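 Two criteria together defined phenotypic activity: deviation and reproducibility. Deviation meant ≥3 of 4 wells beyond the 95th percentile of Euclidean distances in solvent control wells, and reproducibility meant a median replicate Pearson correlation above the 95th percentile of non-replicates. Wells had been treated for 24 h at 0.3, 1, 3 or 9 µM in fifteen gene-edited A549, HepG2 and WPMY1 reporter lines before live imaging.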

Another experiment concerns A549-ACTB-RAB5A. Kind of experiment: phenotypically active (imaging signature differs from DMSO and reproducible) at any of 0.3-9 uM (binary (1 = active, 0 = inactive)); higher = active. In a few lines: as §1
A further experiment deals with A549-CANX-COX4. Described as above. Put shortly:
as §1

A further experiment concerns A549-GM130-SQSTM1. The experiment is described as above. In a few lines: as §1
The test system of another experiment is A549-TP53BP1-CLTA. The experiment is described as above. Put shortly: as §1
For a further experiment, the system named is A549-TUBA1B-RELA. Described as above. Put shortly:
as §1

A further experiment has as its system HepG2-ACTB-RAB5A. Described as above. In a few lines:
as §1

A further experiment deals with HepG2-CANX-COX4. The experiment is described as above. Put shortly:
as §1

The next experiment concerns HepG2-GM130-SQSTM1. The description is as above. In a few lines: as §1
The subject of a further experiment is HepG2-TP53BP1-CLTA. The experiment is described as above. In a few lines: as §1
Another experiment deals with HepG2-TUBA1B-RELA. The experiment is described as above. In a few lines: as §1
The test system of experiment [2] is WPMY1-ACTB-RAB5A. Described as above. In a few lines: as §1
For experiment [3], the system named is WPMY1-CANX-COX4. Described as above. Put shortly: as §1
Experiment [4] deals with WPMY1-GM130-SQSTM1. The experiment is described as above. In a few lines:
as §1

The test system of a further experiment is WPMY1-TP53BP1-CLTA. Described as above. Put shortly: as §1
For experiment [5], the system named is WPMY1-TUBA1B-RELA. The experiment is described as above. Put shortly:
as §1

Experiment [6] concerns WPMY1-ACTB-RAB5A. Kind of experiment: lowest phenotypically active concentration; higher = less potent. Put shortly: as §1
Experiment [7] concerns WPMY1-CANX-COX4. The description is as above. In a few lines: as §1
For experiment [8], the system named is WPMY1-GM130-SQSTM1. The experiment is described as above. Put shortly: as §1

Take `COc1ccc(S(=O)(=O)ON=C2C=C(C)C(=O)C(C)=C2)cc1`: the “lowest phenotypically active concentration” value with WPMY1-TUBA1B-RELA [1] stood at 9 µM. The phenotypically active is 0 (inactive) in the experiment on A549-ACTB-RAB5A; 0 (inactive) with A549-CANX-COX4; 1 (active) in the experiment on A549-GM130-SQSTM1; 0 (inactive) in the experiment on A549-TP53BP1-CLTA; 1 (active) with A549-TUBA1B-RELA; 0 (inactive) in the experiment with HepG2-ACTB-RAB5A. In addition, the phenotypically active with HepG2-CANX-COX4, in the experiment on HepG2-GM130-SQSTM1, with HepG2-TP53BP1-CLTA, with HepG2-TUBA1B-RELA, in the experiment with WPMY1-ACTB-RAB5A [2] and in the experiment with WPMY1-CANX-COX4 [3] was 0 (inactive) in each case. Also, the phenotypically active with WPMY1-GM130-SQSTM1 [4] was 0 (inactive); with WPMY1-TP53BP1-CLTA it was 0 (inactive); in the experiment on WPMY1-TUBA1B-RELA [5], 1 (active).

On to `Nc1nnc(Sc2ncc([N+](=O)[O-])s2)s1`, for which the phenotypically active is 0 (inactive) with A549-ACTB-RAB5A; 0 (inactive) in the experiment with A549-CANX-COX4; 0 (inactive) in the experiment with A549-GM130-SQSTM1; 0 (inactive) in the experiment on A549-TP53BP1-CLTA; 1 (active) with A549-TUBA1B-RELA; 0 (inactive) in the experiment on HepG2-ACTB-RAB5A. The phenotypically active in the experiment on HepG2-CANX-COX4, in the experiment with HepG2-GM130-SQSTM1, in the experiment with HepG2-TP53BP1-CLTA, in the experiment with HepG2-TUBA1B-RELA, in the experiment on WPMY1-ACTB-RAB5A [2] and with WPMY1-CANX-COX4 [3] was 0 (inactive) each time. Further, the phenotypically active with WPMY1-GM130-SQSTM1 [4], in the experiment on WPMY1-TP53BP1-CLTA and in the experiment on WPMY1-TUBA1B-RELA [5] was 0 (inactive) in each case.

As to `O=c1cc(N2CCOCC2)oc2c1ccc1ccccc12`, the “lowest phenotypically active concentration” value in the experiment with WPMY1-TUBA1B-RELA [1] stood at 9 µM. For the same compound, the phenotypically active is 0 (inactive) in the experiment on A549-ACTB-RAB5A; 0 (inactive) in the experiment with A549-CANX-COX4; 1 (active) in the experiment on A549-GM130-SQSTM1; 0 (inactive) with A549-TP53BP1-CLTA; 0 (inactive) in the experiment on A549-TUBA1B-RELA; 0 (inactive) with HepG2-ACTB-RAB5A. Further, the phenotypically active with HepG2-CANX-COX4, in the experiment on HepG2-GM130-SQSTM1, with HepG2-TP53BP1-CLTA, in the experiment on HepG2-TUBA1B-RELA, with WPMY1-ACTB-RAB5A [2] and with WPMY1-CANX-COX4 [3] was 0 (inactive) each time. Besides, the phenotypically active with WPMY1-GM130-SQSTM1 [4] was 0 (inactive); in the experiment on WPMY1-TP53BP1-CLTA it was 0 (inactive); in the experiment on WPMY1-TUBA1B-RELA [5] it was 1 (active).

For `C[C@H](NC(=O)[C@@H](O)c1cc(F)cc(F)c1)C(=O)N[C@@H]1C(=O)N(C)c2ccccc2-c2ccccc21`, the “lowest phenotypically active concentration” value is at most 0.3 µM with WPMY1-ACTB-RAB5A [6], 1 µM in the experiment with WPMY1-CANX-COX4 [7] and 3 µM with WPMY1-GM130-SQSTM1 [8]. Besides, the phenotypically active in the experiment with A549-ACTB-RAB5A, in the experiment with A549-CANX-COX4, with A549-GM130-SQSTM1, with A549-TP53BP1-CLTA, in the experiment with A549-TUBA1B-RELA and in the experiment on HepG2-ACTB-RAB5A was 0 (inactive) in each case. Moreover, the phenotypically active in the experiment on HepG2-CANX-COX4 was 1 (active); in the experiment on HepG2-GM130-SQSTM1 it was 0 (inactive); in the experiment with HepG2-TP53BP1-CLTA, 0 (inactive); with HepG2-TUBA1B-RELA, 0 (inactive); with WPMY1-ACTB-RAB5A [2] it was 1 (active); in the experiment with WPMY1-CANX-COX4 [3] it was 1 (active). The phenotypically active with WPMY1-GM130-SQSTM1 [4] was 1 (active); with WPMY1-TP53BP1-CLTA, 0 (inactive); in the experiment on WPMY1-TUBA1B-RELA [5], 0 (inactive).

As for `CO[C@H]1C=CO[C@@]2(C)Oc3c(C)c(O)c4c(O)c(c(/C=N/N5CCN(C)CC5)c(O)c4c3C2=O)NC(=O)C(C)=CC=C[C@H](C)[C@H](O)[C@@H](C)[C@@H](O)[C@@H](C)[C@H](OC(C)=O)[C@@H]1C` [Rifampicin], the phenotypically active was 0 (inactive) in the experiment on A549-ACTB-RAB5A; 0 (inactive) with A549-CANX-COX4; 1 (active) with A549-GM130-SQSTM1; 0 (inactive) in the experiment with A549-TP53BP1-CLTA; 0 (inactive) in the experiment on A549-TUBA1B-RELA; 0 (inactive) with HepG2-ACTB-RAB5A. The phenotypically active was 1 (active) in the experiment with HepG2-CANX-COX4; 0 (inactive) in the experiment on HepG2-GM130-SQSTM1; 0 (inactive) in the experiment on HepG2-TP53BP1-CLTA; 0 (inactive) in the experiment with HepG2-TUBA1B-RELA; 0 (inactive) with WPMY1-ACTB-RAB5A [2]; 0 (inactive) in the experiment on WPMY1-CANX-COX4 [3]. The phenotypically active in the experiment with WPMY1-GM130-SQSTM1 [4], in the experiment with WPMY1-TP53BP1-CLTA and in the experiment on WPMY1-TUBA1B-RELA [5] was 0 (inactive) in each case.

As to `Cc1c(C)c2c(c(C)c1O)CC[C@@](C)(CCC[C@H](C)CCC[C@H](C)CCCC(C)C)O2` [Tocopherol (R,S)], the phenotypically active in the experiment on A549-ACTB-RAB5A, in the experiment on A549-CANX-COX4, with A549-GM130-SQSTM1, in the experiment on A549-TP53BP1-CLTA, with A549-TUBA1B-RELA and in the experiment with HepG2-ACTB-RAB5A was 0 (inactive) each time. Besides, the phenotypically active is 1 (active) in the experiment with HepG2-CANX-COX4; 0 (inactive) in the experiment with HepG2-GM130-SQSTM1; 0 (inactive) in the experiment with HepG2-TP53BP1-CLTA; 0 (inactive) with HepG2-TUBA1B-RELA; 0 (inactive) with WPMY1-ACTB-RAB5A [2]; 0 (inactive) with WPMY1-CANX-COX4 [3]. The phenotypically active in the experiment on WPMY1-GM130-SQSTM1 [4], with WPMY1-TP53BP1-CLTA and in the experiment on WPMY1-TUBA1B-RELA [5] was 0 (inactive) in each case.
